Experimental data from PubChem BioAssay AID651784 (National Center for Advancing Translational Sciences (NCATS), 2012).
Records with an inconclusive call do not appear. Calls of active or inactive are those of the source. The call rests on the fitted dose curve; in most records, active means well fitted inhibition curve with a large enough effect; inconclusive means small, poorly fitted or top-dose-only effect; inactive means no such curve, though single readings can be large or run the other way.

Test: Acumen qHTS Assay for Inhibitors of the mTORC1 Signaling Pathway in MEF (Tsc2-/-, p53-/-) Cells: Hit Validation;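 further: phospho-rpS6 Ser235/236 immunofluorescence normalized to propidium iodide cell count; nearly all actives have a fitted effect of over 65% in size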;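 on activity change, negative = inhibition: cells exposed to compound for 24 hours; plate controls were DMSO for no effect and 7.5 nM rapamycin control for full effect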
Conditions: Acumen imaging; activity change, negative = inhibition: at 37.3 µM (top of the series)
Potency means the concentration at half of the fitted maximal effect.

Structure (SMILES)	activity change, negative = inhibition	Potency
COc1ccc(CCNC(=O)C(C)n2nc(C)c3sc4ccccc4c3c2=O)c(OC)c1 (stereo unspecified)	-17.7%	–
FC(F)(F)c1cccc(Nc2nc3nonc3nc2Nc2ccc(Cl)cc2)c1	–	1.65 µM (active)
CCOC(=O)c1ccc(-c2ccc(/C=C(\C#N)c3nc4ccc(C)cc4[nH]3)o2)cc1	–	4.14 µM (active)
COC(=O)c1ccccc1NC(=O)CCS(=O)(=O)c1nc(-c2ccc3c(c2)OCO3)cc(C(F)(F)F)n1	-88.3%	–
Cn1nnnc1SCCCNCc1ccccc1OCc1ccc(Cl)cc1	-60%	–
CN(C)c1ccc(Nc2nc3ccccc3n3nnnc23)cc1	-10%	–
CCc1ccc(S(=O)(=O)c2nnn(-c3ccc(F)cc3)c2N)cc1	-3.55%	–
O=C(Nc1ccc(Cl)cc1)c1cc(S(=O)(=O)N2CCCc3ccccc32)ccc1F	-18.3%	–
CCN(CC)CCNC(=O)c1ccc(Cn2c(=O)c3cccn3c3cccnc32)cc1	-24.3%	–
CC(C)Oc1ccc(CNC(=O)c2ccc3nc(SCc4ccc(F)cc4)n(C)c3c2)cc1	-8.96%	–
CN1CCN(C(CNC(=O)C(=O)Nc2cccc(Cl)c2)c2ccc3c(c2)OCO3)CC1 (stereo unspecified)	-4.53%	–
Cc1nn(CCCC(=O)NCc2cccc(Cl)c2)c(=O)c2c1sc1ccccc12	-2.73%	–
Cc1ccccc1NC(=O)c1sc2nc3c(cc2c1N)CCCC3	-21.3%	–
CCN1CCOC(=O)C1CC(=O)Nc1cc(C)ccc1OC (stereo unspecified)	–	10.4 µM (active)
CC1=C(C(=O)Nc2ccc(C)cc2C)C(c2cc(Br)ccc2F)n2ncc(C(=O)Nc3ccc(C)cc3)c2N1 (stereo unspecified)	–	9.27 µM (active)
COc1ccc(CCNC(=O)CCCn2nc(C)c3sc4ccccc4c3c2=O)cc1OC	-12%	–
